Bioassay records (PubChem BioAssay)
HPGD inh: HPGD (human) dehydrogenase inhibition. P15428. purified HPGD, NADH fluorescence kinetic, PGE2 substrate. Potency, µM, inactives show at the highest dose activity change, negative = inhibition, most hits filed as inhibitors. 150,000 compounds, 4.3% hits. AID 894; active means well fitted inhibition curve with a large enough effect, not every such curve was filed as active; inconclusive means small, poorly fitted or top-dose-only effect, or another doubt; inactive means no such curve, though single readings can be large or run the other way
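20 nM HPGD preincubated 15 min at room temperature with compound in 50 mM Tris-HCl pH 8, 0.01% Tween 20. Started with 1 mM NAD+ and 30 uM prostaglandin E2; NADH fluorescence (360/450 nm) read 5 times over 30-s intervals, last minus first.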
ALOX12 inhib: blocks human 12-lipoxygenase activity; P18054; purified 12-hLO, xylenol orange hydroperoxide absorbance; Potency, µM (series often up to 57.1 µM), for the others: at the top dose activity change, negative = inhibition, hits mostly inhibitors; 150,000 compounds, 0.12% hits; AID 1452; further: nearly all actives have a fitted effect of over 55% in size
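Purified human 12hLO (150 nM final) was preincubated with compounds for 15 min at room temperature in 25 mM Hepes pH 7.0, 0.01% Triton X-100, then reacted with 40 uM arachidonic acid for 30 min. Hydroperoxide was detected with ferrous iron/xylenol orange.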
p53ts 32C kill: p53ts cell cytotoxicity, permissive temperature. H1299-p53A138V at 32C, ATP luminescence viability, 24 h. Potency, µM (titrated, usually from 46.1 µM), for inactives: top-dose activity change, negative = cytotoxicity, most hits filed as cytotoxic. 130,000 compounds, 0.93% hits. AID 924;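 further: 0% = DMSO and -100% = full killing by reference compound; nearly all actives have a fitted effect of over 55% in size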
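ATP-content luminescence (ATPlite) read-out after 24 h compound exposure at 32C in H1299-p53A138V cells (600/well). Tested up to 46 uM. Normalized to DMSO (0%) and 100 uM tamoxifen (100% killing); Hill-fit AC50.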
p53ts 39C kill: p53ts cell cytotoxicity, nonpermissive temperature. H1299-p53A138V viability at 39C, ATP luminescence, 24 h. Potency, µM (top dose mostly 46.1 µM), for the others: top-dose activity change, negative = cell killing, most hits filed as cytotoxic. 130,000 compounds, 1.5% hits. AID 902; further: nearly all actives have a fitted effect of over 55% in size
An asterisk follows results filed as active. Compounds with a hit are over-represented: about 4.4% of the library has one in this group of screens. Unless noted, the call rests on the fitted dose curve; in most records, active means well fitted curve in the direction sought with a large enough effect; inconclusive means small, poorly fitted or top-dose-only effect, or another doubt; inactive means no such curve, though single readings can be large; an effect the other way counts as inactive or inconclusive. Unless noted, on the % scale 0 is the no-effect control and ±100 the full control effect; potency means the concentration at half of the fitted maximal effect.

How did Cc1ccc(Cn2c(SCC(C)C)nc3c2c(=O)[nH]c(=O)n3C)cc1 do in these assays?
HPGD inh: 20µM*; ALOX12 inhib: -1%; p53ts 32C kill: 4%; p53ts 39C kill: 6%

Results for O=C(Nc1nc2ccc(S(=O)(=O)N3CCCCC3)cc2s1)c1ccncc1 ?
HPGD inh: -29%; ALOX12 inhib: -3%; p53ts 32C kill: 14%; p53ts 39C kill: 14%

Results for CCC1CCc2c(sc(NC(=O)C3c4ccccc4Oc4ccccc43)c2C#N)C1 (stereo not drawn) ?
p53ts 32C kill: 16%; p53ts 39C kill: -7%

What do the screens show for `COc1ccc(S(=O)(=O)N(Cc2nc(-c3cccc(C)c3)no2)C2CCCCC2)cc1`?
p53ts 32C kill: 22%; p53ts 39C kill: -1%

Results for CCc1nnc(NC(=O)CSc2nc3c(cc2C#N)CCCC3)s1 ?
HPGD inh: -1%; ALOX12 inhib: 1%; p53ts 32C kill: 0.79µM*; p53ts 39C kill: 1.6µM*

How did Cc1c(Cl)cccc1NC(=S)NCCC(C)C do in these assays?
HPGD inh: -26%; ALOX12 inhib: -13%

How did Cc1ccc(CCNS(=O)(=O)c2ccc3c(c2)C(C(C)C)C(=O)N3)cc1 (stereo not drawn) do in these assays?
p53ts 32C kill: 3%; p53ts 39C kill: -17%

How did CC1(C)CC(=O)C2=C(C1)OC1=C(C(=O)CC(C)(C)C1)C2c1ccc(O)cc1O do in these assays?
HPGD inh: 3.2µM*; ALOX12 inhib: inconclusive; p53ts 32C kill: 25µM*; p53ts 39C kill: 145%

How did O=c1[nH]c(C2CCCN(S(=O)(=O)c3ccccc3)C2)nc2c1nnn2Cc1ccccc1F (stereo not drawn) do in these assays?
HPGD inh: 13µM*; ALOX12 inhib: 6%; p53ts 32C kill: 14%; p53ts 39C kill: 9%

What do the screens show for `Cc1ccc(C2=CC(c3c(F)cccc3Cl)n3ncnc3N2)cc1C` (stereo not drawn)?
p53ts 32C kill: 13%; p53ts 39C kill: 3%

Results for N#C/C(=C\c1ccc[nH]1)S(=O)(=O)c1ccccc1 ?
HPGD inh: 4.5µM*; ALOX12 inhib: -6%; p53ts 32C kill: 2%; p53ts 39C kill: 12%

How did Nc1ncnc2c1nc(Cl)n2C1OC(CO)C(O)C1O (stereo not drawn) do in these assays?
HPGD inh: -2%; ALOX12 inhib: -3%; p53ts 32C kill: inconclusive; p53ts 39C kill: inconclusive

How did CC(C)(C)c1ccc(OCC(=O)Nc2ccc(C(=O)OC3CCCCC3)cc2)cc1 do in these assays?
p53ts 32C kill: -23%; p53ts 39C kill: -29%

How did O=C(CN1C(=O)COc2ccc(S(=O)(=O)Nc3ccccc3)cc21)Nc1cccc(Cl)c1 do in these assays?
p53ts 32C kill: 21%; p53ts 39C kill: 12%

Results for COC(=O)Cc1ccc(NC(=O)c2ccc(Br)o2)cc1 ?
HPGD inh: -10%; ALOX12 inhib: 3%; p53ts 32C kill: -28%; p53ts 39C kill: inconclusive

Results for COC(=O)c1ccccc1NC(=O)c1nc(SCc2ccccc2C)ncc1Cl ?
p53ts 32C kill: -4%; p53ts 39C kill: 17%

How did Cc1cccc(N2CSC3=C(C#N)C(c4ccc(C)o4)CC(=O)N3C2)c1 (stereo not drawn) do in these assays?
HPGD inh: 8.9µM*; ALOX12 inhib: -26%; p53ts 32C kill: 8%; p53ts 39C kill: 13%

Results for Fc1cccc(CSc2nc3ncccc3[nH]2)c1 ?
HPGD inh: 18µM*; ALOX12 inhib: -5%

What do the screens show for `CC(C)c1ccc(C2N=C(N)Nc3nc4ccccc4n32)cc1` (stereo not drawn)?
p53ts 32C kill: 2%; p53ts 39C kill: 10µM*

How did COc1ccc(CNC(=O)C(=O)NCC(c2ccc3c(c2)OCO3)N2CCOCC2)cc1 (stereo not drawn) do in these assays?
p53ts 32C kill: 0%; p53ts 39C kill: -5%

What do the screens show for `S=c1[nH]nc(-c2ccc3ccccc3n2)n1-c1ccccc1Cl`?
HPGD inh: 10µM*; ALOX12 inhib: 4%

How did CCCCC12CN3CC(C)(CN(C1)C3c1c[nH]c3ccccc13)C2=O (stereo not drawn) do in these assays?
p53ts 32C kill: 9%; p53ts 39C kill: -17%

How did CSc1ccccc1C(=O)NCCSC(C)(C)C do in these assays?
HPGD inh: 25µM*; ALOX12 inhib: -2%; p53ts 32C kill: -14%; p53ts 39C kill: -4%

Results for CCCCn1c(SCC(=O)OCC)nc2c1c(=O)[nH]c(=O)n2C ?
HPGD inh: inconclusive; ALOX12 inhib: 2%; p53ts 32C kill: -2%; p53ts 39C kill: 4%

How did N#CC1=C(N)SC(N)=C(C#N)C1Cc1ccccc1 do in these assays?
HPGD inh: 11µM*; ALOX12 inhib: -23%; p53ts 32C kill: 40%; p53ts 39C kill: 47%

What do the screens show for `Cc1cccc(NC(=O)CCCCCN2C(=O)c3ccccc3C2=O)n1`?
HPGD inh: 25µM*; ALOX12 inhib: 19%; p53ts 32C kill: 1%; p53ts 39C kill: 11%

Results for Cc1cc(C(=O)N(C)C)sc1-c1ccccc1 ?
HPGD inh: 6.3µM*; ALOX12 inhib: -3%; p53ts 32C kill: -11%; p53ts 39C kill: -2%
